Giardia FBPA inh: blocks Giardia fructose-bisphosphate aldolase activity; A8B2U2; 0.71% of 290,000 active; Potency, µM (doses to about 59.6 µM), for inactives: top-dose activity, negative = inhibition, actives largely listed as inhibitors; purified Giardia FBPA; further: potency means the concentration at half of the fitted maximal effect; on the % scale 0 is the no-effect control and ±100 the full control effect; nearly all actives have a fitted effect of over 55% in size
Target sequence (A8B2U2 whole entry, looked up): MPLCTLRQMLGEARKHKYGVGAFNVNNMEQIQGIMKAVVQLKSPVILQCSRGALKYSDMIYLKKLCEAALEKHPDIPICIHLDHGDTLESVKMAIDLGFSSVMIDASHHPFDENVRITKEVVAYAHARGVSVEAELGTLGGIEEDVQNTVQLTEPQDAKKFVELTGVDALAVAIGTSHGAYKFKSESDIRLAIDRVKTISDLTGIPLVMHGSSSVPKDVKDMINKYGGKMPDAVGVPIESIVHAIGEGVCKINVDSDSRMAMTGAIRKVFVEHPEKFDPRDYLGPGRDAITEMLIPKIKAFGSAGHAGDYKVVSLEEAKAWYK
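Giardia FBPA (40 nM reagent) was preincubated 10 min at RT with compound (up to 57.5 uM final), then substrate plus GAPDH/TPI/NAD/arsenate coupling system with diaphorase/resazurin was added; resorufin fluorescence (525/598 nm) was read after 20 min.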
NS1 inh: influenza NS1 inhibition | AID 2326 | 0.4% of 270,000 active | Potency, µM (doses to about 46.1 µM), for the others: at the top dose activity, positive = more growth; calls by dose curve; further: potency means the concentration at half of the fitted maximal effect; actives are rising curves; nearly all actives have a fitted effect of over 50% in size
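Recovery from NS1-induced slow growth read by OD600 in budding yeast switched to galactose assay medium (pH 6.0, -URA) at 1:100 dilution. Compound 23 nl per well; the matching strain lacking NS1 serves as control.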
Cycloheximide cs: affects cycloheximide protein synthesis inhibition readout, counter-screen; cell reporter, cycloheximide protein synthesis inhibition counterscreen; max response, %; 12% of 300,000 active; in the data active means max response mostly above about 13%, no sharp cut-off; inactive means mostly below about 14%; further: read at 38.3 µM for the half of the compounds with a filed dose; 0% is about no effect
Shiga inhibitor: blocks Shiga toxin action in Vero cells | inhibition, % at 38.7 µM | 9.2% of 290,000 active | Vero cells, Shiga toxin protein synthesis inhibition reporter; in the data active means inhibition mostly above about 28%, no sharp cut-off; inactive means mostly below about 43%; further: 0% is about no effect
Pf growth 96h: inhibits malaria parasite growth, 96 h; P. falciparum luciferase reporter growth, 96 h; Potency, µM (series often up to 28.7 µM), without a hit: at the highest dose activity change, negative = inhibition, usual class: inhibitors; 6.9% of 320,000 active; AID 504834; further: potency means the concentration at half of the fitted maximal effect; on the % scale 0 is the no-effect control and ±100 the full control effect
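Erythrocytes infected with luciferase-expressing P. falciparum were dispensed at 2% hematocrit and 0.05% parasitemia (final), then incubated with compounds 96 hours at 37 C in 5% CO2. Luminescence after detection reagent addition reported growth.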
Pf growth 48h: P. falciparum growth inhibition at 48 hours (one generation). P. falciparum luciferase growth in erythrocytes, 48 h. Potency, µM (doses to about 28.7 µM), without a hit: at the top dose activity change, negative = inhibition, hits mostly inhibitors. 5.9% of 310,000 active. AID 504832; further: potency means the concentration at half of the fitted maximal effect; on the % scale 0 is the no-effect control and ±100 the full control effect
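Here the parasites carry a stable luciferase gene and grow inside erythrocytes in Albumax-based RPMI medium with compound for one erythrocytic cycle. Activity is scored as loss of luminescent signal.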
* hit, by the source's call; ? = inconclusive; nt = no result given; ! = a repeat was not active; [ ] = remark or other dose. Most compounds without a hit are left out; they make up all but 21% or so of the library. Unless noted, the call rests on the fitted dose curve; in most records, active means well fitted curve in the direction sought with a large enough effect; inconclusive means small, poorly fitted or top-dose-only effect, or another doubt; inactive means no such curve, though single readings can be large; an effect the other way counts as inactive or inconclusive.

SMILES | Giardia FBPA inh | NS1 inh | Cycloheximide cs | Shiga inhibitor | Pf growth 96h | Pf growth 48h
CCCN1Cc2cccc(C(=O)Nc3ccc(C)cc3)c2C1=O | 0.2% | -2.4% | -1.7 | 11.8 | 69.8% | nt
Cc1ccc(OCCNC(=O)/C=C/c2ccco2)cc1C | -9.8% | 16.6% | 9.9 | 78.2* | -54.5% | 14.5%
COc1cc(Cl)c(C)cc1N1C(=O)CN(Cc2ccccc2)C1=S | 5.7% | 13.7% | -2.7 | -6.5 | 24.5% | ?
Cc1cc(C(=O)N2CCCC(C(=O)c3cccc(C(F)(F)F)c3)C2)nc(C)n1 (stereo not given) | 4.9% | -2.6% | 10.8 | -15.7 | ? | -11.4%
CCn1ccnc1CNC(=O)C1CCC(=O)N(Cc2ccccc2F)C1 (stereo not given) | -8.3% | 4.0% | -0.6 | -3.8 | 11.7µM* | -1.1%
O=C(Nc1ccc2c(c1)nc1n2CCOC1)c1ccccc1 | 5.0% | -9.6% | 31.3* | 93.6* | 62.0%[5.75 µM] | 85.7%
COc1ccc(-c2coc3c(O)c(OC)ccc3c2=O)cc1 | -19.0% | nt | nt | nt | nt | nt
CCOCC(=O)Nc1nc2ccccc2s1 | 4.1% | 0.5% | 47.6* | 124.7* | 14.7µM* | 432.6%
Cc1ccc(C)c(NC(=O)CN2C(=O)NC(C)(c3ccc4c(c3)OCCO4)C2=O)c1 (stereo not given) | nt | nt | nt | nt | -13.7% | ?
CC1CN(C(=O)c2cccc(COc3ccccc3Cl)c2)CC(C)O1 (stereo not given) | -1.8% | -2.0% | 40.3* | 135.3* | ? | 133.6%
O=c1c(CCc2ccccc2)nc2cnc(Oc3ccccc3)nc2n1C1CC1 | 4.5% | nt | nt | nt | nt | nt
CCCNC(=O)Cn1c(=O)/c(=C\c2ccc(-c3cccc([N+](=O)[O-])c3)o2)s/c1=C\C(=O)C(C)(C)C | -6.8% | 5.6% | -1.1 | 8.3 | 1.31µM* | 1.65µM*
COc1ccc(N(CC(=O)NCc2ccco2)C(=O)CNS(=O)(=O)c2ccc(Cl)cc2)cc1 | 1.8% | -9.7% | -6.1 | -7.1 | 2.08µM* | -11.2%
c1ccc(-c2noc(-c3cccc4ccccc34)n2)cc1 | -0.8% | -16.5% | 54.4* | 50.1* | 343.7% | 243.2%
O=C(Nc1ccc(-c2cscn2)cc1)C1CCCN(Cc2ccccc2)C1 (stereo not given) | nt | 33.5% | 24.1* | 19.0 | ? | ?
c1nc(N2CCOCC2)c2sc3nc(N4CCOCC4)c4c(c3c2n1)CCCC4 | nt | -9.3% | nt | nt | nt | nt
COc1cc(CNCc2ccccn2)ccc1OCc1ccc(Cl)c(Cl)c1 | -5.6% | nt | 19.5* | 64.3* | -21.4% | 17.3%[5.75 µM]
CCc1ccc(N2C(=O)CN(Cc3sccc3C)C2=S)cc1 | -0.7% | nt | 20.5* | 51.1* | ? | 6.7%
Cc1onc(COc2ccccc2O)c1Br | -3.2% | -13.5% | 18.1* | 53.3 | 7.0% | 27.0%
O=C(Nc1nnc(-c2ccncc2)o1)c1ccc(Br)s1 | ? | nt | 35.2 | 35.9 | ? | ?
O=C(NCc1cccs1)c1cc(-c2cccc(Cl)c2)on1 | 14.7% | -3.9% | 25.6* | 43.6* | 14.2% | 70.1%
Cc1ccc(OCC(=O)NCCCNC(=O)c2cccnc2)cc1 | -3.3% | 3.8% | -4.2 | -2.2 | -26.3% | -4.7%
CSc1nc2nc(C(F)(F)F)cc(-c3ccccc3)n2n1 | 3.5% | -2.3% | -0.5 | -4.5 | 2.94µM* | nt
Cc1nc(Cl)nc(N(C)c2ccccc2)c1[N+](=O)[O-] | -16.5% | -30.1% | -0.7 | -5.7 | 44.3% | 28.5%
C=CCOc1ccc(/C=N/N2C(=O)C(CC(=O)Nc3ccc(F)cc3F)SC2=NC)cc1 (stereo not given) | 1.5% | ? | 21.3* | 29.7* | ? | ?
SMILES | Giardia FBPA inh | NS1 inh | Cycloheximide cs | Shiga inhibitor | Pf growth 96h | Pf growth 48h
CCc1ccc(S(=O)(=O)ON2C(=O)c3ccccc3C2=O)cc1 | -1.2% | 6.1% | 1.1 | 2.2 | 357.5% | 10.9%
Cc1cc2nc(N)sc2cc1C | -0.6% | -50.3% | 41.2* | 49.4* | 2.3% | 150.7%
O=C1CCCC(O)=C1N=Nc1cccc(C(=O)O)c1 | -4.9% | nt | 17.1* | 58.6 | 24.9% | 10.4%
Oc1ccc(Br)cc1/C=N/n1c(-c2ccccc2)n[nH]c1=S | -6.3% | 6.8% | -1.3 | -3.1 | -1.2% | 3.1%
Cc1cccc(N(CC(=O)NCC2CCCO2)C(=O)CCC(=O)Nc2nccs2)c1 (stereo not given) | nt | 0.7% | -5.4 | -3.9 | -5.0% | -3.2%
CCc1ccc(S(=O)(=O)c2nnn3c2nc(N2CCOCC2)c2ccccc23)cc1 | 8.0% | -6.1% | -4.4 | 0.5 | 25.6% | -27.4%
O=C(NCc1ccco1)c1ccc2c(c1)OCCO2 | -0.2% | 3.4% | 23.9* | 26.4* | 11.0% | 34.9%
CCOC(=O)C1=C(Cn2cnc3ccccc32)NC(=O)NC1c1cc(C)ccc1C (stereo not given) | 8.6% | -48.8% | -7.0 | -15.8 | ? | ?
COc1ccc(CCNC(=O)CNC(=O)c2nn(-c3ccc(OC)c(OC)c3)c(=O)c3ccccc23)cc1OC | 2.8% | -16.7% | -1.8 | -4.0 | 60.2% | 9.28µM*
CCOc1cc(CNCc2ccccc2)ccc1OCc1ccc(Cl)cc1 | 0.9% | -10.6% | -5.5 | -13.0 | 6.5% | ?
c1ccc(CNc2nc3ccccc3n3cnnc23)nc1 | -9.2% | -6.9% | 17.9 | 10.0 | -6.3% | nt
S=C(Nc1ccc2cn[nH]c2c1)Nc1ccc(Cl)cc1Cl | ? | -0.1% | 17.9* | 47.4 | 15.2% | 15.1%
O=C(/C=C/c1ccc(F)cc1)NCc1ccco1 | -7.0% | -5.1% | 45.9* | 93.8* | 8.0% | 5.9%
CCN(CC)S(=O)(=O)c1cc(NC(=O)NCCCl)ccc1C | -8.7% | -0.8% | 7.0 | 24.2 | ? | ?
Clc1ccccc1Cc1noc(CN2CCN(c3cnccn3)CC2)n1 | -5.2% | -4.6% | 13.0* | 34.3 | ? | ?
CCOC(=O)c1ccc(NC(=O)c2cccc(C)c2[N+](=O)[O-])cc1 | -0.4% | -6.3% | 20.3* | 51.6* | 14.4% | ?
Cc1nc2c(Cl)cc(Cl)cc2[nH]1 | 3.8% | -147.2% | -2.2 | -13.1 | 85.0% | 18.3%
O=C(CCC1CCN(C(=O)c2cc(C(F)(F)F)ccc2Cl)CC1)NC1CC1 | 1.7% | 1.2% | -4.5 | 1.4 | -31.0% | -36.6%
